Test results reported in PubChem BioAssay (EPA / NIEHS).
Values joined by “and” are separate entries in the source; they are usually repeats but may differ in a detail not shown here. Equal entries are not always repeated. Some compounds were tested as several samples or in several runs, with calls that do not always agree. Active and inactive are the calls of the source. The calls were made as follows: active = hit-call score of the fitted dose curve at least 0.9, where 1 is the maximum; inactive = score below 0.9.

Experiments:
[1] = read-out: flavin-containing dimethylaniline monooxygenases 3 (FMO3), FMO3 (gene 2328); test: LTEA_HepaRG_FMO3: Life Technologies and Expression Analysis (LTEA) Assay for flavin-containing dimethylaniline monooxygenases 3 (FMO3) using HepaRG (AID 2283453); conditions: mRNA level, 48 h; actives raise or lower the signal
Summary of the method: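 FMO3 transcript quantified by TaqMan qRT-PCR against three housekeeping genes after 48 h chemical exposure of HepaRG cells. Eight-point half-log series, top 100 uM, 0.5% DMSO vehicle; phenobarbital 1mM induction control; up- or down-regulation fitted.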

[2] = read-out: Cytochrome P450 (CYP1A1), CYP1A1 (gene 1543); test: LTEA_HepaRG_CYP1A1: Life Technologies and Expression Analysis (LTEA) Assay for Cytochrome P450 (CYP1A1) using HepaRG (AID 2283454); conditions: mRNA level, 48 h; actives raise or lower the signal
Summary of the method: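 Differentiated human HepaRG cells, after 48 h plating, exposed in duplicate for 48 h in serum-free induction medium to 8 half-log concentrations up to 100 uM in 0.5% DMSO. CYP1A1 mRNA by qRT-PCR, normalized to ACTB/GAPDH/POLR2A; bidirectional fit versus DMSO.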

[3] = read-out: CFLAR gene, CFLAR (gene 8837); test: LTEA_HepaRG_CFLAR: Life Technologies and Expression Analysis (LTEA) Assay for CFLAR gene using HepaRG (AID 2283455); conditions: mRNA level, 48 h; actives raise or lower the signal
Summary of the method: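 Transcript level by qRT-PCR (normalized to ACTB, GAPDH and POLR2A) after 48 h chemical exposure of HepaRG cells, top concentration 100 uM with half-log steps, 0.5% DMSO vehicle, duplicates; fitted bidirectionally against DMSO baseline.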

[4] = read-out: Forkhead box O1 (FOXO1), FOXO1 (gene 2308); test: LTEA_HepaRG_FOXO1: Life Technologies and Expression Analysis (LTEA) Assay for Forkhead box O1 (FOXO1) using HepaRG (AID 2283456); conditions: mRNA level, 48 h; actives raise or lower the signal
Summary of the method: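 FOXO1 transcript quantified by qRT-PCR after 48 h chemical exposure (top 100 uM, half-log steps, 0.5% DMSO) of HepaRG cells, housekeeping-normalized (ACTB/GAPDH/POLR2A). Changes fitted in both directions relative to vehicle.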

[5] = read-out: growth arrest and DNA damage 45 (GADD45A), GADD45A (gene 1647); test: LTEA_HepaRG_GADD45A: Life Technologies and Expression Analysis (LTEA) Assay for growth arrest and DNA damage 45 (GADD45A) using HepaRG (AID 2283458); conditions: mRNA level, 48 h; actives raise or lower the signal
Summary of the method: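 Transcript induction or loss, quantified by TaqMan qRT-PCR against three housekeeping genes, is the read-out. HepaRG cells received chemicals for 48 h across eight half-log concentrations from 100 uM in 0.5% DMSO; gain and loss fitted relative to DMSO.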

[6] = read-out: Forkhead box O3 (FOXO3), FOXO3 (gene 2309); test: LTEA_HepaRG_FOXO3: Life Technologies and Expression Analysis (LTEA) Assay for Forkhead box O3 (FOXO3) using HepaRG (AID 2283459); conditions: mRNA level, 48 h; actives raise or lower the signal
Summary of the method: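 FOXO3 transcript measured by qRT-PCR (normalized to ACTB, GAPDH, POLR2A) after 48 h exposure of HepaRG cells in serum-free induction medium. Duplicates, eight half-log concentrations up to 100 uM, 0.5% DMSO; gain or loss fitted against DMSO.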

[7] = read-out: ABC Transporter (ABCB1), ABCB1 (gene 5243); test: LTEA_HepaRG_ABCB1: Life Technologies and Expression Analysis (LTEA) Assay for ABC Transporter (ABCB1) using HepaRG (AID 2283460); conditions: mRNA level, 48 h; actives raise or lower the signal
Summary of the method: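 ABCB1 transcript level measured by TaqMan qRT-PCR against three housekeeping genes after 48 h chemical exposure of differentiated HepaRG cells. Top concentration 100 uM, half-log steps, eight points, 0.5% DMSO vehicle; bidirectional fit relative to DMSO.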

[8] = read-out: growth arrest and DNA damage 45 (GADD45B), GADD45B (gene 4616); test: LTEA_HepaRG_GADD45B: Life Technologies and Expression Analysis (LTEA) Assay for growth arrest and DNA damage 45 (GADD45B) using HepaRG (AID 2283461); conditions: mRNA level, 48 h; actives raise or lower the signal
Summary of the method: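 Differentiated human HepaRG cells in serum-free induction medium exposed 48 h in duplicate to eight concentrations, top 100 uM, half-log steps, 0.5% DMSO. GADD45B mRNA by TaqMan qRT-PCR, normalized to ACTB, GAPDH, POLR2A; bidirectional fit versus DMSO.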

[9] = read-out: ABC Transporter (ABCC3), ABCC3 (gene 8714); test: LTEA_HepaRG_ABCC3: Life Technologies and Expression Analysis (LTEA) Assay for ABC Transporter (ABCC3) using HepaRG (AID 2283462); conditions: mRNA level, 48 h; actives raise or lower the signal
Summary of the method: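 Differentiated human HepaRG cells exposed 48 h in serum-free induction medium, 0.5% DMSO vehicle, 8-point half-log series to 100 uM in duplicate. ABCC3 mRNA by qRT-PCR, normalised to ACTB, GAPDH, POLR2A; bidirectional fit vs DMSO.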

[10] = read-out: ABC Transporter (ABCB11), ABCB11 (gene 8647); test: LTEA_HepaRG_ABCB11: Life Technologies and Expression Analysis (LTEA) Assay for ABC Transporter (ABCB11) using HepaRG (AID 2283463); conditions: mRNA level, 48 h; actives raise or lower the signal
Summary of the method: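 ABCB11 transcript levels quantified by TaqMan qRT-PCR against three housekeeping genes after 48 h chemical exposure of HepaRG cultures. Concentrations up to 100 uM in half-log steps, 0.5% DMSO vehicle; both induction and suppression scored.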

[11] = read-out: ABC Transporter (ABCC2), ABCC2 (gene 1244); test: LTEA_HepaRG_ABCC2: Life Technologies and Expression Analysis (LTEA) Assay for ABC Transporter (ABCC2) using HepaRG (AID 2283464); conditions: mRNA level, 48 h; actives raise or lower the signal
Summary of the method: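 Differentiated HepaRG cells in serum-free induction medium exposed 48 h to eight half-log concentrations up to 100 uM, 0.5% DMSO, in duplicate. ABCC2 mRNA measured by qRT-PCR (TaqMan, Fluidigm), normalized to ACTB, GAPDH and POLR2A. Fitted in both directions against DMSO.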

[12] = read-out: Broad substrate specificity ATP-binding cassette transporter ABCG2 (Homo sapiens) (UniProt Q9UNQ0); test: LTEA_HepaRG_ABCG2: Life Technologies and Expression Analysis (LTEA) Assay for ABC Transporter (ABCG2) using HepaRG (AID 2283465); conditions: mRNA level, 48 h; actives raise or lower the signal
Summary of the method: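 ABCG2 transcript was quantified by TaqMan qRT-PCR against three housekeeping genes in HepaRG cells. Cells were treated in duplicate for 48 h across an 8-point half-log series up to 100 uM, with 0.5% DMSO vehicle. Gain or loss versus DMSO was fit.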

[13] = read-out: ATP-citrate lyase (ACLY), ACLY (gene 47); test: LTEA_HepaRG_ACLY: Life Technologies and Expression Analysis (LTEA) Assay for ATP-citrate lyase (ACLY) using HepaRG (AID 2283466); conditions: mRNA level, 48 h; actives raise or lower the signal
Summary of the method: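 ACLY mRNA quantified by qRT-PCR on Fluidigm arrays against three housekeeping genes, after 48 h chemical treatment of HepaRG cells (top concentration 100 uM, half-log steps, 0.5% DMSO vehicle). Up- or down-regulation fitted relative to DMSO.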

[14] = read-out: Peroxisomal acyl-coenzyme A oxidase 1 (ACOX1) gene, ACOX1 (gene 51); test: LTEA_HepaRG_ACOX1: Life Technologies and Expression Analysis (LTEA) Assay for Peroxisomal acyl-coenzyme A oxidase 1 (ACOX1) gene using HepaRG (AID 2283467); conditions: mRNA level, 48 h; actives raise or lower the signal
Summary of the method: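 ACOX1 transcript levels were quantified by TaqMan qRT-PCR against three housekeeping genes after 48 h chemical exposure of differentiated human HepaRG cells. Exposure used eight half-log steps topping at 100 uM, 0.5% DMSO vehicle, in duplicate. Bidirectional curve fits were made relative to DMSO.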

[15] = read-out: Alkaline Phosphatase, Placental (ALPP) gene, ALPP (gene 250); test: LTEA_HepaRG_ALPP: Life Technologies and Expression Analysis (LTEA) Assay for Alkaline Phosphatase, Placental (ALPP) gene using HepaRG (AID 2283468); conditions: mRNA level, 48 h; actives raise or lower the signal
Summary of the method: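 HepaRG cells plated 48 h, then exposed in duplicate for 48 h in serum-free induction medium to 8-point half-log series from 100 uM in 0.5% DMSO. ALPP mRNA by TaqMan qRT-PCR, normalized to ACTB/GAPDH/POLR2A; bidirectional fit versus DMSO.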

[16] = read-out: Bcl-2 (BAD) gene, BAD (gene 572); test: LTEA_HepaRG_BAD: Life Technologies and Expression Analysis (LTEA) Assay for Bcl-2 (BAD) gene using HepaRG (AID 2283469); conditions: mRNA level, 48 h; actives raise or lower the signal
Summary of the method: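 Read-out: qRT-PCR of BAD mRNA, normalized to three housekeeping genes. Human HepaRG cultures got 48 h chemical exposure in 0.5% DMSO, duplicate eight-point half-log series topping at 100 uM. Gain or loss of signal fitted versus DMSO vehicle.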

[17] = read-out: Bcl-2 (BAX) gene, BAX (gene 581); test: LTEA_HepaRG_BAX: Life Technologies and Expression Analysis (LTEA) Assay for Bcl-2 (BAX) gene using HepaRG (AID 2283470); conditions: mRNA level, 48 h; actives raise or lower the signal
Summary of the method: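 Cells were thawed, plated for 48 h, moved to serum-free induction medium and dosed for 48 h (highest concentration 100 uM, half-log steps, 0.5% DMSO). Total RNA was then analysed for BAX expression by qRT-PCR.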

[18] = read-out: adenosine kinase (ADK) gene, ADK (gene 132); test: LTEA_HepaRG_ADK: Life Technologies and Expression Analysis (LTEA) Assay for adenosine kinase (ADK) gene using HepaRG (AID 2283471); conditions: mRNA level, 48 h; actives raise or lower the signal
Summary of the method: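 Read-out is ADK transcript level measured by qRT-PCR and normalised to three housekeeping genes. Cells are human HepaRG, dosed for 48 h at up to 100 uM in 0.5% DMSO. Gain or loss of signal is fitted against DMSO controls.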

[19] = read-out: Alpha-fetoprotein (AFP) gene, AFP (gene 174); test: LTEA_HepaRG_AFP: Life Technologies and Expression Analysis (LTEA) Assay for Alpha-fetoprotein (AFP) gene using HepaRG (AID 2283472); conditions: mRNA level, 48 h; actives raise or lower the signal
Summary of the method: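 Chemicals were tested on differentiated HepaRG cells for 48 hours at eight concentrations up to 100 uM, with 0.5% DMSO as vehicle. AFP expression was then quantified by qRT-PCR and analyzed for gain or loss relative to DMSO.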

[20] = CEETOX_H295R_TESTO: CeeTox H295R High-throughput Steroidogenesis Assay for Testosterone (TESTO) (AID 2283457); conditions: actives raise or lower the signal
Summary of the method: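 H295R adrenal cells, passage ≤10, exposed to chemicals for 48 h. Testosterone in medium measured by MTBE extraction and HPLC-MS/MS against a 7-point standard curve. Bidirectional fit versus DMSO; MTT viability checked in the same wells.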

Measured: AC50

Chain of Broad substrate specificity ATP-binding cassette transporter ABCG2 (Homo sapiens) (Q9UNQ0 whole entry, looked up): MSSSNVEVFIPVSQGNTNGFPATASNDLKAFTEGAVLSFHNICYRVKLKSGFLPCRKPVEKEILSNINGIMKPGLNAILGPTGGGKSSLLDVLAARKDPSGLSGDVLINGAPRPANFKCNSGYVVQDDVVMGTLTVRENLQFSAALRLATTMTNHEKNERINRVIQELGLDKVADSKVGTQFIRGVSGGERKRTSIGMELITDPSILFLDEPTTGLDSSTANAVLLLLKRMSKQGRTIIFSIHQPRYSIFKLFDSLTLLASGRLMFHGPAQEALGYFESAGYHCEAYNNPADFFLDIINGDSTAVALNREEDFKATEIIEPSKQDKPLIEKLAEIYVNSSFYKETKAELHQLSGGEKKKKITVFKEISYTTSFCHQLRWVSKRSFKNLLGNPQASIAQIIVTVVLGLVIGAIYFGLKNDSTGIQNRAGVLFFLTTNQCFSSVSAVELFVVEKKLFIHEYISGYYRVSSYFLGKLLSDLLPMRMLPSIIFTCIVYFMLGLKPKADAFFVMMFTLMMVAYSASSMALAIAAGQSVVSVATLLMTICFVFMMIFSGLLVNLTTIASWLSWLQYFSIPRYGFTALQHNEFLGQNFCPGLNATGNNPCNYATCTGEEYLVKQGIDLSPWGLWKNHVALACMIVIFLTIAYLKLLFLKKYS

ClC1C(Cl)C(Cl)C(Cl)C(Cl)C1Cl (centres undefined)
inactive: [1] | [3] | [4] | [5] | [6] | [8] | [9] | [10] | [12] | [13] | [14] | [15] | [16] | [17] | [18] | [19]
active: [2] 27.3 µM and 19.9 µM | [7] 1.54 µM and 4.45 µM | [11] 3.62 µM | [12] 3.28 µM | [19] 19.5 µM

CC1(C)C(C=C(Cl)Cl)C1C(=O)OC(C#N)c1ccc(F)c(Oc2ccccc2)c1 (centres undefined)
active: [2] 37.7 µM | [7] 24.5 µM | [11] 50 µM | [12] 21.4 µM
not listed: [20]
inactive: all other assays above

CC(C)(C)C(O)/C(=C\c1ccc(Cl)cc1Cl)n1cncn1 (centres undefined)
inactive: [5] | [9] | [12] | [16] | [18]
active: [1] 33.8 µM | [2] 9.3 µM | [3] 76.6 µM | [4] 89.4 µM | [6] 82.3 µM | [7] 84.4 µM | [8] 87.1 µM | [10] 25.1 µM | [11] 80.6 µM | [13] 88.9 µM | [14] 50 µM | [15] 22 µM | [17] 59.4 µM | [19] 19.8 µM

O=C(O)C(F)(F)C(F)(F)C(F)(F)C(F)(F)C(F)(F)C(F)(F)C(F)(F)F
active: [4] 50 µM | [14] 3.48 µM and 8.37 µM | [15] 9.92 µM
inactive: [1] | [2] | [3] | [4] | [5] | [6] | [7] | [8] | [9] | [10] | [11] | [12] | [13] | [15] | [16] | [17] | [18] | [19]

C#CCN1C(=O)COc2cc(F)c(N3C(=O)C4=C(CCCC4)C3=O)cc21
active: [2] 65.6 µM | [7] 9.92 µM | [10] 50 µM | [11] 8.81 µM | [19] 40.4 µM
inactive: all other assays above

CCc1ccc(C(=O)NN(C(=O)c2cc(C)cc(C)c2)C(C)(C)C)cc1
active: [1] 81.9 µM | [7] 13.3 µM | [12] 50 µM | [15] 50 µM | [19] 50 µM
not listed: [20]
inactive: all other assays above
